Assay results taken from PubChem BioAssay (EPA / NIEHS).
Calls of active or inactive are those of the source. How the source made its calls: active means hit-call score of the fitted dose curve at least 0.9, where 1 is the maximum; inactive means score below 0.9.

Key:
[1] = read-out: Interleukin-8 (IL8), CXCL8 (gene 3576); test: BSK_CASM3C_IL8: BioMAP Diversity Plus: CASM3C Assay for Interleukin-8 (IL8) Biomarker Activity (AID 2283042); conditions: primary human coronary artery smooth muscle cells; actives raise or lower the signal;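 further: IL-8 protein level quantified by ELISA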
[2] = read-out: Human Leukocyte Antigen - DR isotype (HLADR), HLA-DRA (gene 3122); test: BSK_CASM3C_HLADR: BioMAP Diversity Plus: CASM3C Assay for Human Leukocyte Antigen - DR isotype (HLADR) Biomarker Activity (AID 2283043); conditions: primary human coronary artery smooth muscle cells; actives raise or lower the signal;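 further: cell-surface HLA-DR protein level quantified by ELISA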
[3] = read-out: Macrophage colony-stimulating factor (MCSF), CSF1 (gene 1435); test: BSK_CASM3C_MCSF: BioMAP Diversity Plus: CASM3C Assay for Macrophage colony-stimulating factor (MCSF) Biomarker Activity (AID 2283044); conditions: primary human coronary artery smooth muscle cells; actives raise or lower the signal;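 further: M-CSF protein amount quantified by ELISA after 24 h exposure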
[4] = read-out: Low-density lipoprotein receptor (LDLR), LDLR (gene 3949); test: BSK_CASM3C_LDLR: BioMAP Diversity Plus: CASM3C Assay for Low-density lipoprotein receptor (LDLR) Biomarker Activity (AID 2283045); conditions: primary human coronary artery smooth muscle cells; actives raise or lower the signal;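 further: LDLR protein level on the cell surface quantified by ELISA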
[5] = read-out: Monocyte Chemoattractant Protein-1 (MCP1), CCL2 (gene 6347); test: BSK_CASM3C_MCP1: BioMAP Diversity Plus: CASM3C Assay for Monocyte Chemoattractant Protein-1 (MCP1) Biomarker Activity (AID 2283046); conditions: primary human coronary artery smooth muscle cells; actives raise or lower the signal;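 further: MCP-1 level quantified by ELISA 24 h after dosing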
[6] = BSK_CASM3C_Proliferation: Cell Proliferation Assessment in the BioMAP Diversity Plus: CASM3C Assay (AID 2283047); conditions: primary human coronary artery smooth muscle cells;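 further: sulforhodamine B total protein stain as relative cell number at 560 nm; sub-confluent cells exposed 48 h before staining; fitted both ways against DMSO so gain or loss of cell number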
[7] = read-out: Monokine induced gamma interferon (MIG), CXCL9 (gene 4283); test: BSK_CASM3C_MIG: BioMAP Diversity Plus: CASM3C Assay for Monokine induced gamma interferon (MIG) Biomarker Activity (AID 2283048); conditions: primary human coronary artery smooth muscle cells; actives raise or lower the signal;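 further: MIG protein level measured by ELISA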
[8] = read-out: serum amyloid A (SAA), SAA1 (gene 6288); test: BSK_CASM3C_SAA: BioMAP Diversity Plus: CASM3C Assay for serum amyloid A (SAA) Biomarker Activity (AID 2283049); conditions: primary human coronary artery smooth muscle cells; actives raise or lower the signal;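 further: SAA protein level quantified by ELISA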
[9] = BSK_CASM3C_SRB: Viability Assessment in the BioMAP Diversity Plus: CASM3C Assay (AID 2283050); conditions: primary human coronary artery smooth muscle cells;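 further: total protein by SRB staining as cytotoxicity measure in parallel cultures; cells exposed to compound for 24 h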
[10] = read-out: Thrombomodulin, THBD (gene 7056); test: BSK_CASM3C_Thrombomodulin: BioMAP Diversity Plus: CASM3C Assay for Thrombomodulin Biomarker Activity (AID 2283051); conditions: primary human coronary artery smooth muscle cells; actives raise or lower the signal;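 further: thrombomodulin protein level measured by ELISA 24 h after dosing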

Measured: AC50

CCNc1cccc(C)c1
inactive: all assays above

CC(=O)OCCOCCOCCOC(C)=O
inactive: all assays above

CCCCCCCCCCC
inactive: all assays above

CC(=O)C(C)=CC1C(C)=CCCC1(C)C (stereo not given)
inactive: all assays above

CCCCCCCCCCCC(=O)OC
inactive: all assays above

CN[C@H]1CC[C@@H](c2ccc(Cl)c(Cl)c2)c2ccc(S(N)(=O)=O)cc21
active: [1] 35.3 µM | [2] 32.5 µM | [3] 28.2 µM | [4] 34.8 µM | [5] 30.4 µM | [6] 14.7 µM | [7] 31.2 µM | [8] 36 µM | [9] 31.3 µM
inactive: [10]

NCC1(Cc2noc(=O)[nH]2)CCCCC1
inactive: all assays above

C=CCc1ccc(O)c(OC)c1
inactive: all assays above

NC(=O)Cn1c(=O)cc(CCN2CCN(c3nccc4sccc34)CC2)c2ccc(F)cc21
active: [4] 27.5 µM
inactive: all other assays above

COC(=O)c1ccc(O)cc1
inactive: all assays above

CCCCC(CC)COC(=O)CC(C(=O)OCC(CC)CCCC)S(=O)(=O)O (stereo not given)
inactive: all assays above

COc1cc(S(=O)(=O)O)c(C)cc1N=Nc1c(O)ccc2cc(S(=O)(=O)O)ccc12
inactive: all assays above

OC[C@@H](O)[C@@H](O)[C@H](O)[C@H](O)CO
inactive: all assays above

Cc1ccc(C)c(C)c1
inactive: all assays above

CCCCN(CCCC)CCCC
inactive: all assays above

FC(F)(F)C(F)(F)C(F)(F)C(F)(F)C(F)(F)C(F)(F)CCI
inactive: all assays above

CN1CCN(Cc2cc(-c3ccc4[nH]c(=O)oc4c3)co2)[C@@H](c2ccc(F)cc2)C1
active: [5] 0.736 µM | [6] 12.3 µM
inactive: all other assays above

Clc1cc(Cl)c(Cl)cc1Cl
inactive: all assays above

Cc1ccccc1Cl
inactive: all assays above

CCCc1cc(=O)[nH]c(=S)[nH]1
inactive: all assays above

CCCCCC(=O)O
inactive: all assays above

C[Si]1(C)O[Si](C)(C)O[Si](C)(C)O[Si](C)(C)O1
inactive: all assays above

CC1(C)NC(=O)NC1=O
inactive: all assays above

O=[N+]([O-])C(CO)(CO)CO
inactive: all assays above

CC(=O)Oc1ccccc1C(=O)O
inactive: all assays above

c1cc(-c2ccncc2)ccn1
inactive: all assays above

CC1(C)CC(N=C=O)CC(C)(CN=C=O)C1 (stereo not given)
active: [4] 6.43 µM
inactive: all other assays above

O=c1[nH]cc(F)c(=O)[nH]1
active: [6] 13.7 µM
inactive: all other assays above

Nc1ccc(S(=O)(=O)c2ccc(N)cc2)cc1
inactive: all assays above

COc1ccc(S(=O)(=O)N2C(=O)[C@@](c3ccccc3OC)(N3C[C@H](O)C[C@H]3C(=O)N(C)C)c3cc(Cl)ccc32)c(OC)c1
inactive: all assays above

CNCc1cc(F)ccc1Oc1ccc(Cl)c(Cl)c1
active: [4] 13.8 µM | [6] 22 µM
inactive: all other assays above

CCCCCCOCCO
inactive: all assays above

CC(C)(C)c1cc(O)c(C(C)(C)C)cc1O
active: [10] 4.92 µM
inactive: all other assays above

CCCCCCCCCCO
inactive: all assays above

Nc1nc(N)c2nc(CNc3ccc(C(=O)N[C@@H](CCC(=O)O)C(=O)O)cc3)cnc2n1
inactive: all assays above

Cc1oc(-c2ccccc2)nc1CCOc1cccc2c1ccn2CCC(=O)O
inactive: all assays above

Cc1nc(-c2ccc3c(c2)CCN(CCC2CCC(NC(=O)/C=C/c4ccc(F)cc4)CC2)CC3)no1 (stereo not given)
inactive: [1] | [3] | [4] | [10]
active: [2] 9.3 µM | [5] 13.8 µM | [6] 5.83 µM | [7] 11.7 µM | [8] 9.3 µM | [9] 9.3 µM

Cc1cccc(Nc2cc(Cl)nc(SCC(=O)O)n2)c1C
inactive: all assays above

CN1CCCC1=O
inactive: all assays above

Nc1ccccc1N
inactive: all assays above

COCCOCCOC
inactive: all assays above

O=C(OCCCCCOC(=O)c1ccccc1)c1ccccc1
inactive: all assays above

CCOc1ccc2c(c1)C(C)=CC(C)(C)N2
inactive: all assays above
